# Screening data (PubChem BioAssay)
# D3 antag: D3 dopamine receptor (human) antagonism; P35462; D3R cells, DiscoveRx beta-arrestin luminescence, antagonist mode; active compounds read low; max response, negative = inhibition, %; actives 2.5% (n = 360,000); in the data active = max response below about -50%; inconclusive = no clear call, values can overlap the other calls; also: % is scaled to controls: 0 for no effect and ±100 for the full control effect
# Target sequence (P35462 whole entry, looked up): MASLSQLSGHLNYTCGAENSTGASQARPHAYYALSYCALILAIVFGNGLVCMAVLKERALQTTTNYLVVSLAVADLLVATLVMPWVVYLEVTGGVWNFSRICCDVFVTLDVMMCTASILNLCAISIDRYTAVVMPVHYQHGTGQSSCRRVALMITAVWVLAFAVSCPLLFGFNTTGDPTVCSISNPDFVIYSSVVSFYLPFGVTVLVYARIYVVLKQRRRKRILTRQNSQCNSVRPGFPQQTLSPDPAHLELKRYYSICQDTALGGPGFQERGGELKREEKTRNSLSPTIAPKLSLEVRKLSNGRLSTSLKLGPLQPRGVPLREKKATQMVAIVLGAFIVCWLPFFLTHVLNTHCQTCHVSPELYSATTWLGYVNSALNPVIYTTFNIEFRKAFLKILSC
#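 Cells expressing the human receptor were seeded at 1500 cells/well, incubated overnight at 37 degrees C in 5% CO2, then exposed to library compounds with dopamine controls for 90 minutes at 37 degrees C before luminescent detection.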
# D1 agonist: human D1 receptor agonism. P21728. HEK293 T-REx D1 cells, calcium flux, agonist mode. activation, % at 2 µM. actives 1% (n = 360,000); in the data active = activation above about 30%; also: 0% is about no effect
#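 Inducible HEK293 T-REx D1 cells, force-coupled to calcium signalling, were plated at 4000 cells/well with tetracycline and held overnight at 30 C. After no-wash calcium dye loading, compound-evoked calcium rise over 180 s flagged agonists.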
# D1 PAM: human D1 dopamine receptor positive modulation. actives 0.036% (n = 360,000). HEK293 TREx D1 cells, calcium flux, dopamine EC20 potentiation. potentiation, % at 10 µM. AID 504651. P21728; in the data active = potentiation above about 30%; also: 0% is about no effect
# D1 antag: human D1 dopamine receptor antagonism; P21728; HEK293 TREx D1 cells, calcium flux, dopamine EC80; active compounds read low; activity change, negative = inhibition, % at 10 µM; actives 3.2% (n = 360,000); in the data active = activity change below about -30%; also: % is scaled to controls: 0 for no effect and ±100 for the full control effect
#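 After overnight tetracycline induction at 30 C, force-coupled D1 HEK293 cells took up a no-wash calcium dye at room temperature. Compounds were added and monitored 180 s, and the response to EC80 dopamine was then recorded.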
# DRD3 agonist: D3 dopamine receptor (human) agonism | D3R DiscoveRx beta-arrestin cells, luminescence, 90 min | max activation, % | actives 0.58% (n = 410,000); in the data active = max activation above about 30%; also: 0% is about no effect
#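 Agonist mode: compounds and dopamine controls were applied to plated cells for 90 min at 37 degrees C after an overnight attachment at 1500 cells/well. Luminescent read-out followed 30 - 60 minutes at room temperature with DiscoveRx detection reagent.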
# Starred values were filed as active, the others as inactive; ? = inconclusive; nt = not tested or not shown; ! = not confirmed by another sample. This is a sample that favours compounds with a hit; in the whole collection about 6% have one here.
SMILES,D3 antag,D1 agonist,D1 PAM,D1 antag,DRD3 agonist
CC(NCc1cccc(OCc2ccccc2)c1)C(O)c1ccccc1 (stereo not drawn),12,42*,-3,nt,-1
Cc1nc2ccccn2c1C(=O)NNC(=O)Nc1cccc(C(F)(F)F)c1,0,4,-4,-13,0
COc1ccc(CCNC(=O)C2CCN(c3ccc(N4CCOCC4)nn3)CC2)c(OC)c1,1,0,-4,-33*,-2
CCc1ccc(C(=O)CCC(=O)Nc2ccc(OC)c(S(=O)(=O)N3CCCCC3)c2)cc1,4,7,nt,-41*,3
CCOc1ccc(-n2c(SCC(=O)Nc3ccc(F)cc3)nc3c([nH]c4ccccc43)c2=O)cc1,nt,2,1,-4,-8
CCOc1ccc(C(=O)N/N=C/c2cc([N+](=O)[O-])cs2)cc1,-8,8,-4,-7,1
CC1(C)CC(=NOC(=O)c2ccccc2)CC(C)(C)N1,11,3,-1,15,-5
Cc1cccc(NC(=O)CN(CC2CCCO2)C(=O)c2oc3ccccc3c2C)c1C (stereo not drawn),52,29,nt,11,-5
COc1ccccc1/C=c1\sc2nc(-c3ccccc3OC)nn2c1=O,-4,1,-1,-36*,-6
COCCCNC(=O)CSc1nc2c(sc(=S)n2-c2cc(Cl)ccc2OC)c(=O)[nH]1,24,1,-1,13,5
CC(C)Sc1nc2c(c(=O)n1C)SC(C)C2 (stereo not drawn),-5,2,-10,-32*,-5
CC(=O)Nc1ccc(OCC(O)CN2CCN(c3ccc(Cl)cc3)CC2)cc1 (stereo not drawn),-72*,10,-8,-27,3
COC1=C(C)C(=O)C2=C(C1=O)C1C3CC4=C(C(=O)C(OC)=C(C)C4=O)C(CNC(=O)C(C)=O)N3C(C#N)C(C2)N1C (stereo not drawn),-57*,nt,nt,nt,-21
CCOC(=O)CC(NS(=O)(=O)c1cc(-c2cc(C)no2)ccc1C)c1ccc(C)cc1 (stereo not drawn),nt,7,-2,-3,-17
COc1ccc(S(=O)(=O)N(CCCN2CCOCC2)Cc2ccc(OC)c(OC)c2)cc1,-69*,0,1,-21,-32
COc1ccccc1NC(=O)N1CCOc2ccccc21,nt,0,2,3,1
CCOc1ccccc1CNC(=O)c1cc2c(=O)n(Cc3ccccc3)ccc2nc1C,nt,2,-5,-4,-4
O=C(NC(=S)NNC(=O)c1ccccc1O)c1cccs1,1,2,-5,20,37*
CCc1ccc2c(c1)c(N=NC1=NC(=O)CS1)c(O)n2CC,-88*,-1,1,-4,-23
COc1ccccc1Nc1nc(C)c(C(=O)Nc2ccccc2)s1,-1,3,-8,-38*,-7
CN1CCc2cccc3c2C1Cc1ccc(O)c(O)c1-3 (stereo not drawn),65,48*,-8,-75*,123*
C/C(=N\Nc1cc(N2CCCCC2)nc(C)n1)c1ccc(Br)cc1,23,4,-2,-4,67*
CC(C)c1ccc(/C=C2\Oc3c(ccc(O)c3CN3CCN(C)CC3)C2=O)cc1,-23,68*,0,-9,-25
CCCN1C(=O)/C(=C\C=C2/C=CN(CC)c3ccccc32)SC1=S,-12,1,-1,2,3
CNC(=O)C1Cc2c(-c3ccc(Cl)cc3)ccnc2O1 (stereo not drawn),-57*,nt,nt,nt,-6
SMILES,D3 antag,D1 agonist,D1 PAM,D1 antag,DRD3 agonist
Oc1c(Cl)cc(Cl)cc1CNc1ccc(Br)cn1,-55*,1,-2,0,5
Cc1ccc(C(=O)N/N=C/C=C/c2ccccc2)cc1,-21,8,-1,-36*,-14
CCCCCC(=O)N(O)C1CC(=O)N(c2ccccc2)C1=O (stereo not drawn),-86*,3,2,22,-4
COCCCNC(=O)c1ccc(N2CCOCC2)c(NS(=O)(=O)c2ccc(OC)cc2)c1,-73*,1,5,0,5
CC(=O)Nc1cccc(C(=O)/C=C/c2ccc(C)cc2)c1,-19,4,-8,-15,-2
COc1cccc(CNC(=O)CCNS(=O)(=O)c2cccc3nsnc23)c1,11,1,-1,-73*!,0
CC(C)Nc1nc(NC(C)C)nc(N(C)N)n1,-53*,10,-6,-15,-10
CCOc1ccccc1NC(=O)c1ccc(F)c(S(=O)(=O)N2CCN(c3ccc(F)cc3)CC2)c1,nt,3,0,1,2
O=C(NCCc1ccccc1)c1ccnc(/C=N/O)c1,-22,1,-11,-34*,-5
O=C(Nc1ccc(F)c(Cl)c1)c1ccc2c(=O)n3c(nc2c1)CCCCC3,5,16,-5,-58*,8
Cc1cccc(OCCC(=O)Nc2ccc(F)c(F)c2)c1,-8,9,-6,-38*,-18
Cc1cc(C)nc(NS(=O)(=O)c2ccc(NC(=S)NC(=O)c3cccnc3)cc2)n1,?,4,-4,-8,-13
Oc1ccc2ccccc2c1CN1CCN(c2ccccc2F)CC1,-95*,2,0,3,-6
OCl,nt,nt,nt,nt,6
CCOC(=O)CN1C(=O)NC2(CCCc3ccccc32)C1=O (stereo not drawn),-68*,2,1,-5,-15
CCCCN(C)C(=O)c1sc(=O)n(CC(=O)c2ccccc2OC)c1C,13,nt,nt,nt,-4
Cc1ccc(CN=C(N)Nc2nc(C)cc(C)n2)cc1,0,1,0,3,-2
Cc1oc2ccc(O)c(CN3CCN(Cc4ccccc4)CC3)c2c1C(=O)Nc1ccccc1,nt,0,1,13,-23
COc1cccc(CNc2ccc(F)c([N+](=O)[O-])c2)c1O,-23,8,-8,-31*,-5
COC(=O)c1cc(OC)c(OC)cc1NC(=O)Nc1ccc(OC)cc1,8,0,-1,2,-2
COC(=O)c1ccc(NC(=O)c2cn(-c3ccccc3)nc2-c2ccncc2)cc1,-67*,0,-4,-7,-13
